A short description of assay [1]: qHTS assay for small molecule agonists of the p53 signaling pathway (AID 651631; calls by dose curve; further: nearly all actives have a fitted effect of over 15% in size). Summed up: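 We treat p53RE-bla HCT-116 cells with compounds for 16 h at 37 °C, add LiveBLAzer B/G FRET substrate for 2 h at room temperature, and measure fluorescence intensity.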
Background: Quantitative high-throughput screening tests each substance at several concentrations.

The nature of assay [2]: qHTS assay for small molecules that induce genotoxicity in human embryonic kidney cells expressing luciferase-tagged ATAD5 (AID 651632). Further: nearly all actives have a fitted effect of over 15% in size. The method, boiled down:
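Luminescence read-out: after 16 hr compound exposure at 37C, ATAD5-luciferase HEK293T cells received Amplite, 30 min RT, then CCD imaging. A rise in signal marks genotoxic stress.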

Assay [3] can be described thus: qHTS assay for small molecule agonists of the p53 signaling pathway - cell viability (AID 651633; calls by dose curve;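 further: p53RE-bla HCT reporter cells with a stable beta-lactamase p53 reporter; series mostly up to about 83 µM; nearly all actives have a fitted effect of over 30% in size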). The method, boiled down: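 p53RE-bla cells, seeded at 4,000 per well and rested 5 h at 37 C/5% CO2, received compounds in DMSO for 16 h at 37 C. CellTiter-Glo was then added, and luminescence was read after 30 min at room temperature to gauge cytotoxicity.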
A short description of assay [4]: qHTS assay for small molecules that induce genotoxicity in human embryonic kidney cells expressing luciferase-tagged ATAD5 - cell viability (AID 651634; calls by dose curve; further: nearly all actives have a fitted effect of over 25% in size). The method, boiled down:
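HEK293T ATAD5-luc cells, 2,000/well; compound 15.5 hr, 37C/5% CO2; CellTiter-Fluor 30 min, 37C; fluorescence read.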

The nature of assay [5]: qHTS assay for small molecule disruptors of the mitochondrial membrane potential - cell viability (AID 720634; calls by dose curve; further: nearly all actives have a fitted effect of over 20% in size; further: potency means the concentration at half of the fitted maximal effect). The method, boiled down: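 Luminescence from CellTiter-Glo (ATP content) gave viability in HepG2 cells, read in the same wells as the MMP dye assay after 1 hr compound exposure at 37 C.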
The nature of assay [6]: qHTS assay for small molecule disruptors of the mitochondrial membrane potential (AID 720635). Further: potency means the concentration at half of the fitted maximal effect. Summed up:
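HepG2 cells (2,000/well) attached overnight at 37C, then took compound for 1 hr at 37C, 5% CO2. Mito-MPS dye was added for 30 min; fluorescence was read at 490/535 nm (monomers) and 540/590 nm (aggregates).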

Assay [7] in a line: qHTS assay to test for compound auto fluorescence at 590 nm (red) in HepG2 cells (AID 720674). The method, boiled down: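 Rose Bengal sodium served as the red fluorophore standard. HepG2 monolayers (overnight attachment, MEM with 10% FBS) were exposed to test compounds for 1 hr at 37 C and read at Ex 540/Em 590 nm.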
Assay [8] is described as follows: qHTS assay to test for compound auto fluorescence at 535 nm (green) in HepG2 cells (AID 720675).
The nature of assay [9]: qHTS assay to test for compound auto fluorescence at 460 nm (blue) in HEK293 cells (AID 720678). Summed up:
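Blue-channel (Ex/Em 405/460 nm) intensity measured in HEK293 cultures after overnight compound exposure at 37C; signal expressed relative to triamterene. Cells plated 2,000 per well in 10% dialyzed FBS medium and allowed 4-5 hr to attach.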

Assay [10] is described as follows: qHTS assay to test for compound auto fluorescence at 590 nm (red) in HEK293 cells (AID 720679). The method, boiled down:
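Red-channel autofluorescence (Ex/Em 540/590 nm; Rose Bengal sodium reference) was measured after overnight 37C, 5% CO2 exposure of attached HEK293 cells, 2,000 per well in medium with 10% dialyzed FBS.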

Several values for one entry are separate records, joined by “and”; a condition that tells them apart may be missing. Equal entries are not always repeated. Results filed as inconclusive are left out. The source holds several records for some structures; these can differ, active in one and inactive in another. Activity calls are given as the source filed them. Unless noted, the call rests on the fitted dose curve; in most records, active means well fitted curve in the direction sought with a large enough effect in the repeat runs; inconclusive means weak or mixed curves; inactive means no such curve, though single readings can be large; an effect the other way counts as inactive or inconclusive.

In the case of `BrCCBr`, the molecule was classed as inactive in [1], in [2], in [3], in [4], in assay [7] and in assay [8]. In addition, the call in [9] and in [10] was inactive. The Potency entry in [5] and in assay [6] was “inactive” throughout.
For the molecule `COC(=O)c1ccccc1C(=O)OC`, the call in assay [1], in assay [2], in [3], in [4], in assay [7] and in [8] was inactive. For the same molecule, the molecule was called inactive in assay [9] and in assay [10]. In addition, the Potency result in assay [5] and in assay [6] was “inactive” throughout.
Regarding `O=C(NC(=O)c1c(F)cccc1F)Nc1cc(Cl)c(OC(F)(F)C(F)C(F)(F)F)cc1Cl` (stereo not given), the outcome in assay [1], in [2], in assay [3], in assay [4], in [7] and in assay [9] was inactive. Moreover, in [10], the molecule was classed as inactive. The Potency in assay [5] is 6.68 µM (active) and 7.7 µM (active); in assay [6], 5.31 µM (active) and 7.7 µM (active).
Turning to `COC(=O)NS(=O)(=O)c1ccc(N)cc1`, the outcome in assay [1], in assay [2], in assay [3], in assay [4], in assay [7] and in assay [8] was inactive. The outcome in assay [9] and in assay [10] was inactive. Besides, the Potency result in assay [5] and in [6] was “inactive” in each case.
For the molecule `ClCc1cccnc1`, the outcome in [1], in assay [2], in [3], in assay [4], in assay [7] and in assay [8] was inactive. For the same molecule, the call in assay [9] and in assay [10] was inactive. Besides, the Potency entry in assay [5] and in assay [6] was “inactive” each time.
Regarding `CC(C)(C)OOC(C)(C)C`, the call in assay [1], in assay [2], in assay [3], in assay [4], in assay [7] and in assay [8] was inactive. Moreover, the result in assay [9] and in assay [10] was inactive. Further, the Potency result in assay [5] and in [6] was “inactive” throughout.
In the case of `CNC(=O)Oc1ccccc1OC(C)C`, the molecule was classed as inactive in [1], in assay [2], in [3], in assay [4], in assay [7] and in assay [8]. Moreover, the call in assay [9] and in assay [10] was inactive. Also, the Potency entry in [5] and in assay [6] was “inactive” each time.
On to `CCCCN(CC)C(=O)SCCC`, for which the molecule was classed as inactive in [1], in [2], in [3], in assay [4], in [7] and in assay [8]. The molecule was called inactive in [9] and in [10]. The Potency entry in assay [5] and in [6] was “inactive” each time.
Take `CCCCCOC(=O)c1ccccc1C(=O)OCCCCC`: the outcome in assay [1], in [2], in [3], in [4], in [7] and in [8] was inactive. Besides, the molecule was classed as inactive in [9] and in [10]. Moreover, the Potency entry in assay [5] and in [6] was “inactive” throughout.
For `O=[N+]([O-])c1ccc([As](=O)(O)O)cc1`, the outcome in assay [1], in [2], in assay [3], in assay [4], in [7] and in [8] was inactive. Besides, the outcome in assay [9] and in assay [10] was inactive. For the same molecule, the Potency result in [5] and in assay [6] was “inactive” each time.
Consider `CN(C)N=O`, for which the call in assay [1], in assay [2], in assay [3], in [4], in [7] and in [8] was inactive. The outcome in [9] and in [10] was inactive. Besides, the Potency result in assay [5] and in [6] was “inactive” each time.
In the case of `CCCCOC(=O)c1ccccc1C(=O)OCCCC`, the molecule was called inactive in assay [1], in [2], in assay [3], in assay [4], in assay [7] and in assay [8]. In addition, the outcome in assay [9] and in assay [10] was inactive. Also, the Potency entry in [5] and in [6] was “inactive” each time.
Consider `Cc1ccccc1O`, for which the molecule was classed as inactive in assay [1], in [2], in assay [3], in assay [7], in assay [8] and in [9]. In [10], the result was inactive. Further, the Potency entry in assay [5] and in assay [6] was “inactive” throughout.
As for `CCOP(=S)(OCC)Oc1cnc2ccccc2n1`, the molecule was classed as inactive in [1], in assay [2], in assay [3], in assay [4], in assay [7] and in assay [9]. The outcome in [10] was inactive.
With `CC(C)(C)C(O)(CCc1ccc(Cl)cc1)Cn1cncn1` (stereo not given), the molecule was classed as inactive in assay [1], in assay [2], in [3], in [4], in assay [7] and in assay [8]. For the same molecule, the molecule was called inactive in assay [9] and in assay [10]. In assay [5], the Potency result was “inactive”.
Regarding `COCCl`, the result in assay [1], in assay [2], in assay [3], in assay [7], in assay [8] and in assay [9] was inactive. In assay [10], the molecule was classed as inactive. Moreover, the Potency entry in [5] and in assay [6] was “inactive” throughout.
Take `CC(C)N1C(=O)c2ccccc2NS1(=O)=O`: the outcome in assay [1], in assay [2], in assay [3], in [4], in assay [7] and in [9] was inactive. In addition, the molecule was classed as inactive in assay [10]. Moreover, the Potency result in assay [5] is “inactive”. For the same molecule, the Potency entry in [6] is “inactive and 48.6 µM (active)”.
As for `Cn1cc(-c2ccccc2)c(=O)c(-c2cccc(C(F)(F)F)c2)c1`, the molecule was classed as inactive in assay [1], in assay [2], in [3], in assay [7], in [8] and in assay [9]. Besides, the call in assay [10] was inactive. In addition, the Potency result in assay [5] and in [6] was “inactive” each time.
Consider `CC(NC(C)(C)C)C(=O)c1cccc(Cl)c1` (stereo not given), for which the result in [1], in assay [2], in assay [3], in assay [4], in assay [7] and in assay [9] was inactive. Further, the molecule was called inactive in [10]. Moreover, the Potency entry in [5] and in [6] was “inactive” each time.
With `CC(C)OC(=O)Nc1ccccc1`, the result in assay [1], in assay [2], in [3], in assay [7], in [9] and in [10] was inactive. Further, the Potency entry in [5] and in assay [6] was “inactive” in each case.
In the case of `O=[N+]([O-])c1ccccc1`, the molecule was called inactive in [1], in [2], in assay [3], in assay [7], in assay [8] and in assay [9]. Besides, the result in [10] was inactive. Moreover, the Potency result in assay [5] and in assay [6] was “inactive” in each case.
Consider `O=C(O)c1ccccn1`, for which the molecule was called inactive in assay [1], in assay [2], in assay [3], in assay [7], in [8] and in assay [9]. Also, the outcome in assay [10] was inactive. Besides, the Potency entry in [5] and in [6] was “inactive” in each case.
On to `CCOP(OCC)OCC`, for which the result in assay [1], in assay [2], in assay [3], in assay [7], in assay [8] and in assay [9] was inactive. Besides, the result in [10] was inactive. Further, the Potency entry in [5] and in [6] was “inactive” in each case.
For `CCC[N+](=O)[O-]`, the call in assay [1], in [2], in assay [3], in assay [7], in [9] and in [10] was inactive. For the same molecule, the Potency entry in assay [5] and in assay [6] was “inactive” throughout.
Regarding `CC(C)NC(=O)N1CC(=O)N(c2cc(Cl)cc(Cl)c2)C1=O`, the call in assay [1], in [2], in assay [3], in assay [7], in [8] and in [9] was inactive. Also, in assay [10], the molecule was classed as inactive. Also, the Potency result in assay [5] and in assay [6] was “inactive” in each case.
Consider `Clc1ccc(Cl)cc1`, for which the result in assay [1], in [2], in [3], in assay [7], in assay [9] and in assay [10] was inactive. Further, the Potency entry in [5] and in [6] was “inactive” throughout.
